PubChem BioAssay (Tox21)
Inconclusive results are not listed. Calls of active or inactive are those of the source. Unless noted, calls come from the whole dose curve; as a rule, active = well fitted curve in the direction sought with a large enough effect in the repeat runs; inconclusive = weak or mixed curves; inactive = no such curve, though single readings can be large; an effect the other way counts as inactive or inconclusive.

Experiments:
[1] = qHTS assay to identify aromatase inhibitors - cell viability counter screen (AID 743084);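 note: cells stimulated with testosterone during compound exposure; nearly all actives have a fitted effect of over 55% in size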
[2] = target: Aryl hydrocarbon receptor (Homo sapiens) (UniProt P35869); test: qHTS assay to identify small molecule that activate the aryl hydrocarbon receptor (AhR) signaling pathway (AID 743085);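 note: HG2L7.5c1 human HepG2 liver cells with stably integrated DRE-driven firefly reporter; series mostly up to about 70 µM; nearly all actives have a fitted effect of over 15% in size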
Aryl hydrocarbon receptor (Homo sapiens), sequence (P35869 whole entry, looked up): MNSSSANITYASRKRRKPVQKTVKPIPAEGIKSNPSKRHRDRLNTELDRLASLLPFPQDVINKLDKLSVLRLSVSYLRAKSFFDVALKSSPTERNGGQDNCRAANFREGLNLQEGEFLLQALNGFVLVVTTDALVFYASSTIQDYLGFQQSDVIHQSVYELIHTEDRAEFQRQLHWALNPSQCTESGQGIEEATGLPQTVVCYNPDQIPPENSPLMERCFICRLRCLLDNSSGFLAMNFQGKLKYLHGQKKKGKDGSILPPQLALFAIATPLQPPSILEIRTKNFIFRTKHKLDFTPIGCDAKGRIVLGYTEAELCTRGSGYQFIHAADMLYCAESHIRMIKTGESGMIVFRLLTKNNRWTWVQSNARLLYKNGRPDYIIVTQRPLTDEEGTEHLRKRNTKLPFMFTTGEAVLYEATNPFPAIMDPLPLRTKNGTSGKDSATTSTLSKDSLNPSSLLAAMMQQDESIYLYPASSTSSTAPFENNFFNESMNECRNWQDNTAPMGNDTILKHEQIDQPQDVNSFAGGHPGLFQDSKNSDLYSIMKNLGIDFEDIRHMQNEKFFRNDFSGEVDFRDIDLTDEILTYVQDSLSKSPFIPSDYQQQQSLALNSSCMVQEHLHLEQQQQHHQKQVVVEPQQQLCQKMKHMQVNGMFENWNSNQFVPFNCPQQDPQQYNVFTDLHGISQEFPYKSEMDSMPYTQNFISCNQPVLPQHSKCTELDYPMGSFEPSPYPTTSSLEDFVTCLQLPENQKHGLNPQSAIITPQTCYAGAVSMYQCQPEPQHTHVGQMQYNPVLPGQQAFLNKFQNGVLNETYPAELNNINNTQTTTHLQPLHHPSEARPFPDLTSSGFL
Outline: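 Compounds were tested in HepG2 hepatocellular carcinoma cells harbouring a stably integrated luciferase gene under control of 20 DREs. Increased reporter signal after 24 h treatment at 37C was taken as AhR activation.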

[3] = qHTS assay to identify small molecule that activate the aryl hydrocarbon receptor (AhR) signaling pathway - cell viability counter screen (AID 743086);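 note: HepG2 liver cells carrying the AhR DRE luciferase reporter; series mostly up to about 70 µM; nearly all actives have a fitted effect of over 45% in size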
Outline: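 HepG2-AhR-luc (HG2L7.5c1) cells, 4000/well, treated 24 h at 37 C with compound; viability measured as CellTiter-Fluor fluorescence after 30 min in the same wells as the luciferase read.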

[4] = qHTS assay to identify small molecule antagonists of the peroxisome proliferator-activated receptor gamma (PPARg) signaling pathway - cell viability counter screen (AID 743194); conditions: Potency: co-treated with 50 nM rosiglitazone unless noted; note: nearly all actives have a fitted effect of over 55% in size
Outline: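 Cytotoxicity counter screen in PPARg-bla HEK293H cells, same wells as reporter assay. Compounds plus 50 nM rosiglitazone (final) for 17 h at 37 C, then viability read by CellTiter-Glo luminescence.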

[5] = qHTS assay for small molecule agonists of the antioxidant response element (ARE) signaling pathway (AID 743202; active = well fitted activation curve with a large enough effect in the signal ratio in the repeat runs, not every such curve was filed as active; the % refers to the signal ratio)
Outline: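 HepG2 ARE-bla cells; 16 h treatment at 37 C; FRET-based beta-lactamase fluorescence read after 2 h substrate incubation at room temperature.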

[6] = qHTS assay for small molecule agonists of the antioxidant response element (ARE) signaling pathway - cell viability counter screen (AID 743203; calls by dose curve; note: nearly all actives have a fitted effect of over 55% in size)
Outline: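 Luminescence read-out (CellTiter-Glo, 30 min at room temperature) measured cell viability in the same wells as the ARE beta-lactamase reporter. HepG2 ARE-bla cells were treated with compounds for 16 hrs at 37C/5% CO2.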

[7] = qHTS assay for small molecule activators of the heat shock response signaling pathway - cell viability counter screen (AID 743209); note: nearly all actives have a fitted effect of over 50% in size
Outline: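 HSE-bla HeLa; 1500 cells/well; overnight 37 C, 5% CO2; compound 5 h 37 C; LiveBLAzer B/G substrate 2.5 h RT; CellTiter-Glo 30 min RT; luminescence.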

[8] = qHTS assay to identify small molecule agonists of the peroxisome proliferator-activated receptor delta (PPARd) signaling pathway - cell viability counter screen (AID 743211); note: nearly all actives have a fitted effect of over 55% in size
Outline: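 Counter screen for cytotoxicity run in parallel with the PPARd reporter screen. Beta-lactamase reporter HEK293H cells exposed to compounds 17 h; ATP-based CellTiter-Glo luminescence quantified viability.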

[9] = target: Peroxisome proliferator-activated receptor delta (Homo sapiens) (UniProt Q03181); test: qHTS assay to identify small molecule agonists of the peroxisome proliferator-activated receptor delta (PPARd) signaling pathway (AID 743212; calls by dose curve)
Peroxisome proliferator-activated receptor delta (Homo sapiens), sequence (Q03181 whole entry, looked up): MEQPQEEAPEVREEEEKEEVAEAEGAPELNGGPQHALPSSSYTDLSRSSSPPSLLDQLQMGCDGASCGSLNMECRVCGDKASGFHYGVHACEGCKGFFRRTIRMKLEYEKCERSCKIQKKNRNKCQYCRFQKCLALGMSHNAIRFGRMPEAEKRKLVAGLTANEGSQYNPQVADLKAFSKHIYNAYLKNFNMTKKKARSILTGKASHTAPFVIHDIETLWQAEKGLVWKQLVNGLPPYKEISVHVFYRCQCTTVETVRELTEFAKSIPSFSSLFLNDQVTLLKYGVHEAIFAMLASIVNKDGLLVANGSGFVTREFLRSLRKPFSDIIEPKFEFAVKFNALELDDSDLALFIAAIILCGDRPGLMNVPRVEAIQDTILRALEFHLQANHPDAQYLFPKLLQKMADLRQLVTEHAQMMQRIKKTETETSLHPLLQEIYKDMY
Outline: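 Tox21 library screened in GeneBLAzer PPARd UAS-bla HEK293H cells. After compound treatment at 37 C, a FRET-based beta-lactamase substrate was applied for 2 h and fluorescence recorded.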

[10] = target: Peroxisome proliferator-activated receptor delta (Homo sapiens) (UniProt Q03181); test: qHTS assay to identify small molecule antagonists of the peroxisome proliferator-activated receptor delta (PPARd) signaling pathway (AID 743215; active = well fitted inhibition curve with a large enough effect in the signal ratio in the repeat runs, not every such curve was filed as active; the % refers to the signal ratio;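 note: cells stimulated with agonist L165041 at 300 nM final during compound exposure; series mostly up to about 62 µM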)
Outline: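 HEK293H GeneBLAzer PPARd UAS-bla reporter cells; cpd + L165041 300 nM final, 17 h 37 C; LiveBLAzer B/G FRET substrate 2 h RT; fluorescence intensity read-out. Antagonist mode.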

[11] = target: Bile acid receptor (Homo sapiens) (UniProt Q96RI1); test: qHTS assay to identify small molecule antagonists of the farnesoid-X-receptor (FXR) signaling pathway (AID 743217; active = well fitted inhibition curve with a large enough effect in the signal ratio in the repeat runs, not every such curve was filed as active; the % refers to the signal ratio)
Bile acid receptor (Homo sapiens), sequence (Q96RI1 whole entry, looked up): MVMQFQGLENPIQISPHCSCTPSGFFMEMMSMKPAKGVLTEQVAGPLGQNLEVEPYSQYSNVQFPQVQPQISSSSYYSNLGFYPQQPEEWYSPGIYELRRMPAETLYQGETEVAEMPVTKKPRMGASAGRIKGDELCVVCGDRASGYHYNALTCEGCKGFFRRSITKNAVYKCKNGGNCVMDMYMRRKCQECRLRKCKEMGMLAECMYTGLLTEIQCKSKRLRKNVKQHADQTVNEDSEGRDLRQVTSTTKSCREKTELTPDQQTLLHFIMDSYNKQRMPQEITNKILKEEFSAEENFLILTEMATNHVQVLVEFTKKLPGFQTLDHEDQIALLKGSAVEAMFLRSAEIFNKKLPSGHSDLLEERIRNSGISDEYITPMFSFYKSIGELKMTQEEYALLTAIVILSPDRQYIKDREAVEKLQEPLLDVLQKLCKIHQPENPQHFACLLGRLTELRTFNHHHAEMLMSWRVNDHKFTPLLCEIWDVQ
Outline: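 Read-out: beta-lactamase FRET fluorescence (LiveBLAzer B/G substrate, 2 h, room temperature) in GeneBLAzer FXR-UAS-bla HEK 293T cells. Compounds were co-dosed with 50 uM chenodeoxycholic acid (final) and incubated 16 h at 37 °C.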

[12] = qHTS assay to identify small molecule agonists of the farnesoid-X-receptor (FXR) signaling pathway - cell viability counter screen (AID 743218); note: nearly all actives have a fitted effect of over 45% in size
Outline: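 Luminescence from CellTiter-Glo, read after 30 min at RT, reports viability of GeneBLAzer FXR-UAS-bla HEK 293T cells treated 16 h with compounds in the wells used for the beta-lactamase reporter.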

[13] = target: Bile acid receptor (Homo sapiens) (UniProt Q96RI1); test: qHTS assay to identify small molecule agonists of the farnesoid-X-receptor (FXR) signaling pathway (AID 743220; active = well fitted activation curve with a large enough effect in the signal ratio in the repeat runs, not every such curve was filed as active; the % refers to the signal ratio)
Outline: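 FXR-UAS-bla HEK 293T cells carrying a UAS-driven beta-lactamase reporter were plated for 5 h at 37C/5% CO2, then exposed to DMSO-dissolved Tox21 10K compounds for 16 h at 37C. A LiveBLAzer B/G FRET substrate was loaded for 2 h at room temperature before fluorescence reading.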

[14] = qHTS assay to identify small molecule antagonists of the farnesoid-X-receptor (FXR) signaling pathway - cell viability counter screen (AID 743221; active = well fitted cell-killing curve with a large enough effect in the repeat runs, not every such curve was filed as active; note: nearly all actives have a fitted effect of over 50% in size)
Outline: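 Multiplexed counter screen: viability of FXR-bla HEK 293T cells under agonist stimulation by chenodeoxycholic acid (50 uM, final) and test compound for 16 h at 37 C, measured by CellTiter-Glo luminescence in the reporter wells.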

[15] = target: Vitamin D3 receptor (Homo sapiens) (UniProt P11473); test: qHTS assay to identify small molecule agonists of the vitamin D receptor (VDR) signaling pathway (AID 743222; calls by dose curve)
Vitamin D3 receptor (Homo sapiens), sequence (P11473 whole entry, looked up): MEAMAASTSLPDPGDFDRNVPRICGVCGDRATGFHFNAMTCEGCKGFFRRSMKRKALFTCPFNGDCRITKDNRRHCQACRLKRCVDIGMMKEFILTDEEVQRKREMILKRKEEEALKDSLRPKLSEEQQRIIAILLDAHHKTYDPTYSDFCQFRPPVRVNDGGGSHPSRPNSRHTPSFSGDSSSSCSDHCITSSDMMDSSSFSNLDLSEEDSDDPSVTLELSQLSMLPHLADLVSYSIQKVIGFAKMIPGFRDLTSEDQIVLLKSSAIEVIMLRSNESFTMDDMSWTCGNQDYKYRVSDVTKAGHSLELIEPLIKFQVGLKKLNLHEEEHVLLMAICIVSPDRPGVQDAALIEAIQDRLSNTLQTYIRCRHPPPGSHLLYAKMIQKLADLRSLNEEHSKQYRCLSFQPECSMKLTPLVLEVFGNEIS
Outline: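 Beta-lactamase reporter readout (LiveBLAzer B/G FRET, 2 h RT) in VDR-bla cells after 16 h compound treatment at 37C, 5% CO2; cells pre-incubated 4 h before pin transfer of DMSO solutions.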

[16] = target: Vitamin D3 receptor (Homo sapiens) (UniProt P11473); test: qHTS assay to identify small molecule antagonists of the vitamin D receptor (VDR) signaling pathway (AID 743223; active = well fitted inhibition curve with a large enough effect in the signal ratio in the repeat runs, not every such curve was filed as active; the % refers to the signal ratio)
Outline: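 Cells carrying a VDR-driven beta-lactamase reporter (VDR-bla) were co-treated with compound and 3 nM final 1alpha,25-dihydroxyvitamin D3 for 16 h at 37C; reporter activity was measured as FRET substrate fluorescence after 2 h at room temperature.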

[17] = qHTS assay for small molecule activators of the heat shock response signaling pathway (AID 743210; active = well fitted activation curve with a large enough effect in the signal ratio in the repeat runs, with a control signal flat, not every such curve was filed as active; the % refers to the signal ratio;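 note: HeLa cells with beta-lactamase reporter driven by heat shock elements; series mostly up to about 63 µM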)
Outline: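 Following overnight attachment, HSE-bla HeLa cells received test compounds for 5 h at 37 C; beta-lactamase activity was then detected via FRET substrate fluorescence.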

[18] = qHTS assay to identify small molecule antagonists of the peroxisome proliferator-activated receptor delta (PPARd) signaling pathway - cell viability counter screen (AID 743213); note: nearly all actives have a fitted effect of over 50% in size
Outline: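 PPARd-bla HEK293H cells (3000/well) got compound plus 300 nM L165041 agonist for 17 h at 37 C. Viability in the same wells came from CellTiter-Glo luminescence after 30 min at room temperature.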

[19] = target: Peroxisome proliferator-activated receptor gamma (Homo sapiens) (UniProt P37231); test: qHTS assay to identify small molecule agonists of the peroxisome proliferator-activated receptor gamma (PPARg) signaling pathway (AID 743094; active = well fitted activation curve with a large enough effect in the signal ratio in the repeat runs, not every such curve was filed as active; the % refers to the signal ratio)
Peroxisome proliferator-activated receptor gamma (Homo sapiens), sequence (P37231 whole entry, looked up): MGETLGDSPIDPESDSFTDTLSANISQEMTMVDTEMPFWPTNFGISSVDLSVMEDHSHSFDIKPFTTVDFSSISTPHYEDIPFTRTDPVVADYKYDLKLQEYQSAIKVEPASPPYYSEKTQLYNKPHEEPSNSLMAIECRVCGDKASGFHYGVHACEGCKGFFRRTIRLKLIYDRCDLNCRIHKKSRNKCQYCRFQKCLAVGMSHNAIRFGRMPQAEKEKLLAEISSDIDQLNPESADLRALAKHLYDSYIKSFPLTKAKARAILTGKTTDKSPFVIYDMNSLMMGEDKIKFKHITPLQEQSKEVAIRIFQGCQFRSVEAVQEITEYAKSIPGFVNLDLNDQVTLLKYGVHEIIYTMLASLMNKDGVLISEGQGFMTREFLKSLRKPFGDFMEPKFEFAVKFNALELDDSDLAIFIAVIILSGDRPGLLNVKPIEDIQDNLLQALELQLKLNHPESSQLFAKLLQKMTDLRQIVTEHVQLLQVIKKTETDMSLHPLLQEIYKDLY
Outline: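 HEK293H PPARg-bla cells, 5 h settle at 37C/5% CO2; compound (DMSO) 17 h, 37C; B/G FRET substrate 1 h RT; fluorescence intensity read-out. qHTS format.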

[20] = target: Peroxisome proliferator-activated receptor gamma (Homo sapiens) (UniProt P37231); test: qHTS assay to identify small molecule antagonists of the peroxisome proliferator-activated receptor gamma (PPARg) signaling pathway (AID 743191; calls by dose curve; note: series mostly up to about 63 µM; nearly all actives have a fitted effect of over 30% in size)
Outline: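 GeneBLAzer PPARg UAS-bla HEK293H cells, 5 h post-plating, exposed to compounds 17 h at 37C. LiveBLAzer B/G FRET substrate added for 1 h at room temperature; beta-lactamase reporter read by fluorescence intensity.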
% is set by controls: 0 for no effect and ±100 for the full control effect.

CC(COCC(C)OC(=O)c1ccccc1)OC(=O)c1ccccc1 (centres undefined)
inactive: Potency [1] | Potency [2] | Potency [3] | Potency [4] | Potency [5] | Potency [6] | Potency [7] | Potency [8] | Potency [9] | Potency [10] | Potency [11] | Potency [12] | Potency [13] | Potency [14] | outcome [15] | Potency [16]

OCc1ccc(Cl)cc1Cl
inactive: Potency [1] | Potency [2] | Potency [3] | Potency [4] | Potency [5] | Potency [6] | Potency [17] | Potency [8] | Potency [9] | Potency [18] | Potency [10] | Potency [11] | Potency [12] | Potency [14] | outcome [15] | Potency [16]

CS(=O)(=O)c1ccc(Cl)cc1
inactive: Potency [1] | Potency [2] | Potency [3] | Potency [4] | Potency [6] | Potency [17] | Potency [8] | Potency [9] | Potency [18] | Potency [10] | Potency [12] | Potency [14] | outcome [15] | Potency [16]

C=C1C[C@]23C[C@@]1(O)CC[C@H]2[C@@]12C=C[C@H](O)[C@@](C)(C(=O)O1)[C@H]2[C@@H]3C(=O)O
inactive: Potency [1] | Potency [2] | Potency [3] | Potency [4] | Potency [5] | Potency [6] | Potency [7] | Potency [8] | Potency [9] | Potency [10] | Potency [11] | Potency [12] | Potency [13] | Potency [14] | outcome [15] | Potency [16]

CCCCC(CC)COC(=O)c1ccc(C(=O)OCC(CC)CCCC)cc1 (centres undefined)
inactive: Potency [1] | Potency [2] | Potency [19] | Potency [20] | Potency [4] | Potency [5] | Potency [6] | Potency [7] | Potency [17] | Potency [8] | Potency [9] | Potency [18] | Potency [10] | Potency [11] | Potency [12] | Potency [13] | Potency [14]

C[Si](C)(C)N[Si](C)(C)C
inactive: Potency [1] | Potency [2] | Potency [19] | Potency [4] | Potency [5] | Potency [6] | Potency [7] | Potency [17] | Potency [8] | Potency [12] | Potency [14] | outcome [15]

NC(N)=S
inactive: Potency [1] | Potency [2] | Potency [19] | Potency [20] | Potency [4] | Potency [5] | Potency [6] | Potency [8] | Potency [18] | Potency [11] | Potency [12] | Potency [13] | Potency [14] | outcome [15] | Potency [16]

COc1ccccc1[N+](=O)[O-]
inactive: Potency [1] | Potency [2] | Potency [3] | Potency [4] | Potency [6] | Potency [8] | Potency [11] | Potency [12] | Potency [13] | Potency [14] | outcome [15] | Potency [16]

Cc1ccc(Cl)cc1
inactive: Potency [1] | Potency [2] | Potency [19] | Potency [4] | Potency [5] | Potency [6] | Potency [7] | Potency [8] | Potency [9] | Potency [18] | Potency [10] | Potency [11] | Potency [12] | Potency [13] | Potency [14] | outcome [15] | Potency [16]

CCCCCCCCCCCC(=O)N(C)CC(=O)O
inactive: Potency [1] | Potency [2] | Potency [3] | Potency [4] | Potency [6] | Potency [7] | Potency [17] | activity change, negative = cytotoxicity [8] -1.87% [at 5.95 µM] | activation [9] 0.0552% [at 5.95 µM] | ratio activity, negative = inhibition [10] -7.38% [at 6.26 µM] | Potency [12] | Potency [14] | outcome [15] | activity change, negative = inhibition [16] 10.5% [at 6.95 µM]
